Active and inactive are the calls of the source.
Experiments:
[1] = optical density shifts of acrAB sulA E. coli – strain DRC41, OD650, 48 h, E. coli filamentation inducer project, primary screen (AID 1152); conditions: higher = more signal, called active from +8 up or from −8 down;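 further: E. coli MC1000 strain DRC41 lacking acrAB efflux pump and sulA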
[2] = probe aLefty1 binding on compound microarray – biochemical, small-molecule microarray, 635/667 nm fluorescence, primary screen (AID 1153); conditions: higher = more signal;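 further: score merges spot fluorescence with signal-to-noise ratio from the scanned slide images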
[3] = plasmodial surface anion channel blockers, osmotic lysis – cell-based, P. falciparum Indochina, OD700, 1 h, primary screen (AID 1154); conditions: P. falciparum Indochina infected RBC osmotic lysis, higher = more signal, called active from +8 up or from −8 down
[4] = plasmodial surface anion channel blockers, osmotic lysis – cell-based, P. falciparum Indochina, OD700, 2 h, primary screen (AID 1155);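 further: lysis reports solute entry through the parasite surface anion channel PSAC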; conditions: P. falciparum Indochina infected erythrocytes, higher = more signal, called active from +8 up or from −8 down
[5] = changes in parasitized red cell lysis, either direction – P. falciparum Indochina, OD700, 3 h, PSAC antagonist project, primary screen (AID 1156); conditions: P. falciparum-infected erythrocytes, osmotic lysis, higher = more signal, called active from +8 up or from −8 down
[6] = plasmodial surface anion channel blockers, osmotic lysis – cell-based, P. falciparum Indochina, OD700, 18 h, primary screen (AID 1157); conditions: P. falciparum Indochina infected erythrocytes, osmotic lysis OD700, 18 h; higher = more signal, called active from +8 up or from −8 down
[7] = S6 kinase pathway phospho-S6 level changes – cell-based, A549, cytoblot, luminescence, serum-stimulated, primary screen (AID 1158); conditions: 5 h, higher = more signal;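 further: serum-stimulated A549 lung adenocarcinoma cells; signal is phosphorylated S6 detected by cytoblot immunostaining with HRP secondary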
[8] = target: NADPH oxidase 2 (Homo sapiens) (UniProt P04839); assay: compounds shifting NOX2 Amplex Red fluorescence – cell-based, HEK293-NOX2, PMA-stimulated, NOX inhibitor project, primary screen (AID 1159); conditions: 45 min, higher = more signal, called active from +8 up or from −8 down; further: test concentration not given here
[9] = target: NADPH oxidase 4 (Homo sapiens) (UniProt Q9NPH5); assay: compounds shifting NOX4 Amplex Red fluorescence – cell-based, HEK293-NOX4, tetracycline-induced, NOX inhibitor project, primary screen (AID 1160); conditions: HEK293-NOX4, Amplex Red H2O2 fluorescence, 45 min; higher = more signal, called active from +8 up or from −8 down
[10] = target: NADPH oxidase 5 (Homo sapiens) (UniProt Q96PH1); assay: compounds shifting NOX5 Amplex Red fluorescence – cell-based, HEK293-NOX5, NOX inhibitor project, primary screen (AID 1161); conditions: HEK293-NOX5, ionomycin, 45 min, higher = more signal
[11] = compound effects on lung adenocarcinoma cell viability – A549, calcein-AM fluorescence, 48 h, basal, profiling panel (AID 1162); conditions: higher = more signal; further: test concentration not given here
[12] = compound effects on differentiated 3T3-L1 adipocyte viability – cell-based, 3T3-L1 adipocytes, calcein-AM fluorescence, 48 h, basal, profiling panel (AID 1163); conditions: 3T3-L1 adipocytes viability, higher = more signal; further: test concentration not given here
[13] = compound effects on hepatocellular carcinoma cell viability – HepG2, calcein-AM fluorescence, 48 h, basal, profiling panel (AID 1164); conditions: higher = more signal; further: test concentration not given here
[14] = compound effects on multiple myeloma cell viability – MM1S, calcein-AM fluorescence, 48 h, basal, profiling panel (AID 1165); conditions: higher = more signal; further: test concentration not given here
[15] = calcein-AM signal in unstimulated myeloma cells – cell-based, calcein-AM fluorescence, 48 h, PK04 Diversity Set, profiling panel (AID 1166); conditions: RPMI8226 myeloma viability, higher = more signal;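 further: cells grown under basal conditions without added stimulus; test concentration not given here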
[16] = JC-1 mitochondrial signal, unstimulated HepG2 cells – cell-based, JC-1 fluorescence, 24 h, 100 nL compound, profiling panel (AID 1167); conditions: HepG2 mitochondrial potential, higher = more signal; further: test concentration not given here
[17] = JC-1 mitochondrial signal, unstimulated adipocytes – cell-based, JC-1 fluorescence, 3T3-L1 adipocytes, 24 h, 100 nL compound, profiling panel (AID 1168); conditions: JC-1 mitochondrial fluorescence, higher = more signal, called active from +8 up or from −8 down; further: test concentration not given here
[18] = JC-1 mitochondrial signal, unstimulated myeloma cells – cell-based, JC-1 fluorescence, RPMI8226, 24 h, 100 nL compound, profiling panel (AID 1169); conditions: JC-1 mitochondrial potential fluorescence, higher = more signal; further: test concentration not given here
[19] = JC-1 mitochondrial signal, unstimulated MM1S myeloma – cell-based, JC-1 fluorescence, 24 h, 100 nL compound, profiling panel (AID 1170); conditions: MM1S mitochondrial potential, higher = more signal; further: test concentration not given here
[20] = resazurin metabolic signal in A549 cells – cell-based, resazurin fluorescence, 24 h, PK04 Diversity Set, profiling panel (AID 1171); conditions: A549 viability, higher = more signal, called active from +8 up or from −8 down; further: test concentration not given here

Sequence of NADPH oxidase 5 (Homo sapiens) (Q96PH1 whole entry, looked up): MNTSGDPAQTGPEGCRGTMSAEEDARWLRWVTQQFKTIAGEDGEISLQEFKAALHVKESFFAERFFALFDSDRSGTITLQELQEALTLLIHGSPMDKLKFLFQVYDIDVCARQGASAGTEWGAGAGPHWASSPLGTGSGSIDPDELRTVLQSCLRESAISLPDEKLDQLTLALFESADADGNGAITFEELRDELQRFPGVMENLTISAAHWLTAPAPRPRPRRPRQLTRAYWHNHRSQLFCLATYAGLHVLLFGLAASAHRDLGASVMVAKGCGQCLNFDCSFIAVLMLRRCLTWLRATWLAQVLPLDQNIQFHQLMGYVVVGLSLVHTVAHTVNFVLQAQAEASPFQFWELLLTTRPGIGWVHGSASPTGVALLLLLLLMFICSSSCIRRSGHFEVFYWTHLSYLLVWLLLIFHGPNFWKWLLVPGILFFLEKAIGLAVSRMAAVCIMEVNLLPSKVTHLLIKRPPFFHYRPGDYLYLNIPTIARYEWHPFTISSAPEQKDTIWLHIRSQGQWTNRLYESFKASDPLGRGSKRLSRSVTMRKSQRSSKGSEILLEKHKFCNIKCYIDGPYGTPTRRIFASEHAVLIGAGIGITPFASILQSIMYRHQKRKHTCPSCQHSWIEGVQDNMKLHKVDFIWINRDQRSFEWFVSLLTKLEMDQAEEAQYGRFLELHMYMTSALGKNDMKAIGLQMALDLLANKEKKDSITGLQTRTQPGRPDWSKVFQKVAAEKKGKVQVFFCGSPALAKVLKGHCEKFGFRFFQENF
Sequence of NADPH oxidase 2 (Homo sapiens) (P04839 whole entry, looked up): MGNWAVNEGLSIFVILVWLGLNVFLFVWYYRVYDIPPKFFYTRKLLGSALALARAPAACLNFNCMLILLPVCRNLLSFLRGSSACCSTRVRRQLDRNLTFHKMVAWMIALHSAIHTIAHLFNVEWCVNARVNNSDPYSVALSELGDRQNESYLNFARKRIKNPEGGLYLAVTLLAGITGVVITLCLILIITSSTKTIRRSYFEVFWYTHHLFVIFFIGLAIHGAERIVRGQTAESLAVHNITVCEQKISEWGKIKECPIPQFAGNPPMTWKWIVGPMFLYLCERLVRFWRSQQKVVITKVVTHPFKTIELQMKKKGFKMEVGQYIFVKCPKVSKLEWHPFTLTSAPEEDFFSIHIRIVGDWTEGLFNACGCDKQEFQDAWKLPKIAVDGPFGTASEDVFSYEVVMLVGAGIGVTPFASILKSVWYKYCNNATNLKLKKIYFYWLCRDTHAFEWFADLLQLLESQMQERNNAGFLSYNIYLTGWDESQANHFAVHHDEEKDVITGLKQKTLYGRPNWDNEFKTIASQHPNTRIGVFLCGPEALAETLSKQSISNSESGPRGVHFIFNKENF
Sequence of NADPH oxidase 4 (Homo sapiens) (Q9NPH5 whole entry, looked up): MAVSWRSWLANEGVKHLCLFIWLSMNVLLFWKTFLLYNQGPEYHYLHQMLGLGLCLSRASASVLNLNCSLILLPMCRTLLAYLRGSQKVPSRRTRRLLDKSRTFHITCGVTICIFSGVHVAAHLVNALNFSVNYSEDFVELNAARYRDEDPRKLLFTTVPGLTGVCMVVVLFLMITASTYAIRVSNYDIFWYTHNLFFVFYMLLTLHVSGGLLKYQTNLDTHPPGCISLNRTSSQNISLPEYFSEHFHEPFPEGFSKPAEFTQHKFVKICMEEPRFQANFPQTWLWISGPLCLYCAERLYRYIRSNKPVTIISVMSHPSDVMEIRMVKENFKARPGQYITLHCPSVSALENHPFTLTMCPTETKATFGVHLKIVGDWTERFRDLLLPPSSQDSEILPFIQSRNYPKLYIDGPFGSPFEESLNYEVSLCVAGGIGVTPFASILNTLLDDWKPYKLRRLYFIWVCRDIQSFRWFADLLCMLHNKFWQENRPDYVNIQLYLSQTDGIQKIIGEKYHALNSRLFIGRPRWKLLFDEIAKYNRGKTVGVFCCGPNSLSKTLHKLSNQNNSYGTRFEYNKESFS

SMILES | z-score [1] | composite z-score [2] | z-score [3] | z-score [4] | z-score [5] | z-score [6] | z-score [7] | z-score [8] | z-score [9] | z-score [10] | z-score [11] | z-score [12] | z-score [13] | z-score [14] | z-score [15] | z-score [16] | z-score [17] | z-score [18] | z-score [19] | z-score [20]
CCOC(=O)C[C@H]1[C@H](OC(=O)c2ccc(C(=O)c3ccccc3)cc2)[C@@H](NC(=O)c2ccccc2)c2cc(OCCCO)ccc2N1C(=O)c1ccccc1 | -0.402 (inactive) | 0.228 | 2.54 (inactive) | 0.218 (inactive) | 0.0495 (inactive) | 0.357 (inactive) | -0.294 | -0.613 (inactive) | 0.646 (inactive) | 0.0914 | 0.223 | 1.05 | 0.496 | 0.358 | 0.17 | 0.601 | 0.00705 (inactive) | 0.892 | 0.0929 | 0.254 (inactive)
C[N+](C)(C)CCCC[C@@H]1NC(=O)[C@@H]2C[C@H](C(=O)NCCCCCCNC(=O)CS)[C@H](c3ccc(O)cc3)N2C1=O | -0.432 (inactive) | -0.101 | 2.2 (inactive) | 0.244 (inactive) | -3.26 (inactive) | -0.114 (inactive) | -0.489 | 0.614 (inactive) | 0.449 (inactive) | 0.0101 | -0.617 | -0.0068 | -0.0675 | -0.14 | -0.385 | 0.439 | -0.888 (inactive) | -0.111 | -0.432 | -0.382 (inactive)
C#CCNCc1ccccc1 | -0.131 (inactive) | -0.235 | 0.229 (inactive) | 0.876 (inactive) | -0.116 (inactive) | 0.409 (inactive) | -0.255 | -12.1 (active) | -0.493 (inactive) | 0.615 | -0.29 | -0.0255 | 0.331 | 0.612 | -0.523 | -0.221 | -0.815 (inactive) | -0.804 | -0.00594 | 0.0196 (inactive)
COC(=O)[C@H](Cc1ccccc1)N[C@H](/C=C/C1CC1)[C@@H](O)Cc1ccccc1 | 1.85 (inactive) | -0.235 | 0.786 (inactive) | -0.96 (inactive) | -0.868 (inactive) | -1.83 (inactive) | 2.14 | 0.455 (inactive) | 0.0154 (inactive) | -2.49 | -0.531 | -0.451 | 0.021 | 0.18 | 0.732 | 1.46 | 0.792 (inactive) | -0.52 | -1.88 | 1.2 (inactive)
OCC1C=C(/C=C/c2ccccc2)CN1Cc1ccccc1Br (stereo not given) | 0.785 (inactive) | 0.457 | 6.56 (inactive) | 0.673 (inactive) | 1.17 (inactive) | 0.499 (inactive) | 0.0524 | 0.887 (inactive) | -2.84 (inactive) | -0.691 | -0.58 | 1.21 | 0.0668 | -3.2 | -3.64 | 1.35 | 0.401 (inactive) | -0.923 | -1.87 | -0.535 (inactive)
COC(=O)C(CC#Cc1ccc2c(c1)[C@]1(C(=O)N2)[C@H](c2ccccc2OCCO)N2[C@H](c3ccccc3)[C@H](c3ccccc3)OC(=O)[C@H]2[C@@H]1C(N)=O)C(=O)OC | 0.793 (inactive) | 1.81 | 7.57 (inactive) | 2.02 (inactive) | 1.44 (inactive) | 1.2 (inactive) | -0.0528 | 2.12 (inactive) | 0.696 (inactive) | 1.51 | -0.387 | 0.395 | -4.39 | -3.38 | -4.56 | -2.46 | 3.28 (inactive) | -1.18 | -2.09 | -1.01 (inactive)
NCCCCCCNC(=O)[C@H]1C[C@H]2C(=O)N[C@@H](Cc3ccccc3)C(=O)N2[C@H]1c1cccc(OCCO)c1 | 0.921 (inactive) | -0.141 | 5 (inactive) | 0.944 (inactive) | 2.3 (inactive) | 0.472 (inactive) | -0.147 | 0.997 (inactive) | 0.736 (inactive) | 0.392 | 0.516 | 0.454 | -0.378 | 0.456 | 0.112 | -0.215 | 0.896 (inactive) | -0.802 | -0.531 | 1.21 (inactive)
COC(=O)c1c(CC[C@@H](CO)NC(=O)N[C@@H](Cc2ccccc2)Cn2cc(-c3ccccn3)nn2)oc(C(=O)N2CCOCC2)c1C(=O)OC | -0.55 (inactive) | 0.149 | 0.179 (inactive) | 0.571 (inactive) | 0.521 (inactive) | 0.729 (inactive) | 0.291 | -1.76 (inactive) | -0.4 (inactive) | -1.88 | 0.122 | 0.17 | -1.31 | 0.527 | 0.642 | -0.105 | 0.0526 (inactive) | -0.652 | -0.0834 | 0.765 (inactive)
COc1ccc([Si](C)(C)[C@@H]2[C@@H](CC(=O)N3Cc4ccccc4C[C@H]3CO)O[C@]3(C(=O)N(Cc4cccc(N5CCC5=O)c4)c4ccccc43)[C@H]2C)cc1 | -0.879 (inactive) | 0.199 | 2.84 (inactive) | 1.09 (inactive) | -0.2 (inactive) | 0.917 (inactive) | 0.275 | -0.355 (inactive) | 0.912 (inactive) | 2.11 | -0.598 | 0.832 | -0.16 | -2.1 | -2.55 | -0.372 | 1.33 (inactive) | -0.755 | -1.16 | -1.38 (inactive)

Reference: PubChem BioAssay
